IkB signaling – suppresses IkB signaling in ABC-DLBCL reporter cells; ABC-DLBCL IkBa-CBG/CBR dual luciferase ratio, 4 h; response scale: scaled: untreated 0%, proteasome inhibitor 100%; Potency, µM (doses to about 57.1 µM); 110,000 compounds, 0.04% hits; active = well fitted curve in the direction sought with a large enough effect in the signal ratio, not every such curve was filed as active; inconclusive = small, poorly fitted or top-dose-only effect, or a change in a side signal; the % refers to the signal ratio;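 note: the direction sought is a rising ratio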
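Curves were fitted separately to fusion (green), unfused (red) and ratio luminescence, then classed by r2, magnitude and activity. Cells: OCI-Ly3, 4 h compound plus doxycycline at 37C; 10 uM MG-132 defined full response.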
p53ts 32C kill – cytotoxicity in p53ts cells at permissive temperature; H1299-p53A138V at 32C, ATP luminescence viability, 24 h; Potency, µM (titrated, usually from 46.1 µM), most hits filed as cytotoxic; 130,000 compounds, 0.93% hits; AID 924; note: nearly all actives have a fitted effect of over 55% in size
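Cells: H1299 p53ts (A138V), 600/well, pre-incubated 16–30 h at 37C. Cpd up to 46 uM, 24 h, 32C. Readout: ATPlite luminescence, 20 min RT. Normalization: DMSO vs tamoxifen 100 uM. AC50 by Hill equation.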
TSHR ag – activates the human thyroid stimulating hormone receptor; HEK293-CNG-TSHR cells (CNG channel as cAMP sensor), membrane potential dye, cAMP; P16473; Potency, µM (titrated, usually from 57.1 µM), usual class: activators; AID 926; 73,000 compounds, 0.48% hits; active = well fitted activation curve with a large enough effect in the main read-out, with a control signal flat, not every such curve was filed as active; inconclusive = small, poorly fitted or top-dose-only effect, or a change in a side signal; inactive = no such curve, though single readings can be large or run the other way; reference of the percent scale not stated here;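 note: the control signal comes from parental cells without the receptor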
Target sequence (P16473 whole entry, looked up): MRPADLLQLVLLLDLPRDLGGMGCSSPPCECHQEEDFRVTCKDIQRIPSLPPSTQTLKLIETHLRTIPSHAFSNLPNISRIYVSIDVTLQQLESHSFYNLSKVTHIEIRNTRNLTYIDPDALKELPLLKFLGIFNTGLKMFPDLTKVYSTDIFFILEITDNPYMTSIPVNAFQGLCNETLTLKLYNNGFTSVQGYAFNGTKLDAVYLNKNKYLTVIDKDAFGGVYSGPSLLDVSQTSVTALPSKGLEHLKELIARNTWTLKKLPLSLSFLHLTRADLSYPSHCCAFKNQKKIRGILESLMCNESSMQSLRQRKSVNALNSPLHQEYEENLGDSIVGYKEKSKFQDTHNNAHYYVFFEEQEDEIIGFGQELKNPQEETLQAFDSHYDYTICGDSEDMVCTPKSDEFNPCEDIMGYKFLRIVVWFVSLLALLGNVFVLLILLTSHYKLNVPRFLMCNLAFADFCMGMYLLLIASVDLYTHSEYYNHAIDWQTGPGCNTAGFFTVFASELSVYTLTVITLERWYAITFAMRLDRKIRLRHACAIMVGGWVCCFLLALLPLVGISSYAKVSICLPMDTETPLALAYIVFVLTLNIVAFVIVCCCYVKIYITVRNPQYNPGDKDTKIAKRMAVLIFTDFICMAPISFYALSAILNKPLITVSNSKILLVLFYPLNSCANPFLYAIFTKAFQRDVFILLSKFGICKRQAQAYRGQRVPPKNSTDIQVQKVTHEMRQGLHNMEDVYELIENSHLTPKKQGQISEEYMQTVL
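HEK 293 cells stably expressing TSHR and a cAMP-gated CNG channel; parental CNG-only cells as counterscreen. Cells preloaded 60 min with membrane potential dye plus 100 uM RO 20-1724, then compound 30 min; fluorescence read at 590 nm.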
p53ts 39C kill – cytotoxicity in p53ts cells at nonpermissive temperature. H1299-p53A138V viability at 39C, ATP luminescence, 24 h. Potency, µM (titrated, usually from 46.1 µM), actives largely listed as cytotoxic. 130,000 compounds, 1.5% hits; note: nearly all actives have a fitted effect of over 55% in size
Peg3 imprint – inducers of genomic imprint erasure in mouse ES cells; mouse ES Peg3-LacZ reporter, beta-gal luminescence, 40 h; Potency, µM (doses to about 60.7 µM), hits mostly activators; 110,000 compounds, 0.02% hits
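Imprint erasure is scored as LacZ activity from the silenced maternal Peg3 allele in feeder-free female ES cells cultured 40 h with LIF. Luminescence is normalized to in-plate negative controls and fitted to the Hill equation.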
HEK293 cAMP ctrl – raises cAMP in parental HEK293 cells, TSHR agonist counter-screen | parental HEK293 CNG cAMP sensor, membrane potential fluorescence | Potency, µM (doses to about 57.1 µM), hits mostly activators | 73,000 compounds, 2.5% hits | AID 938; note: nearly all actives have a fitted effect of over 55% in size
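Parental HEK 293 cells stably expressing a modified CNG channel (no TSHR) report cAMP rise as membrane depolarization. Membrane potential dye with 100 uM RO 20-1724 was loaded for 60 min at room temperature, then compound added for 30 min; fluorescence read at 590 nm.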
Large screens that a line does not name were inactive. Shown are actives, neighbours in structure and some others; about 3.1% of the full set was active somewhere. Unless noted, calls come from the whole dose curve; as a rule, active = well fitted curve in the direction sought with a large enough effect; inconclusive = small, poorly fitted or top-dose-only effect, or another doubt; inactive = no such curve, though single readings can be large; an effect the other way counts as inactive or inconclusive.

Cc1ccccc1OCC(O)Cn1c(=N)n(CCN2CCOCC2)c2ccccc21 (stereo not drawn)	TSHR ag inconclusive, HEK293 cAMP ctrl 10µM
Cn1c(SCc2nc(-c3ccccc3)no2)nnc1-c1cccs1	none (no result: IkB signaling, TSHR ag, Peg3 imprint, HEK293 cAMP ctrl)
O=C(NCc1ccccc1)NC1(C(=O)Nc2ccc3c(c2)OCCO3)CCCCC1	TSHR ag 2µM (no result: Peg3 imprint)
O=C(Nc1ccccc1)NC1(C(=O)NCc2ccc3c(c2)OCO3)CCCCC1	none
c1ccc(Nc2c3c(nc4ncnn24)CCC3)cc1	none
c1ccc(-c2nc(N3CCN(c4ccccc4)CC3)nc(-n3ccnc3)n2)cc1	TSHR ag inconclusive, HEK293 cAMP ctrl inconclusive
CCn1c(=N)n(CC(O)COc2cccc(C)c2)c2ccccc21 (stereo not drawn)	TSHR ag inconclusive, HEK293 cAMP ctrl inconclusive
COc1ccccc1Nc1nnc(SCC(=O)N2CCCC2)s1	none
COc1ccc(NC(=O)CSc2nncs2)cc1OC	none
CSc1nc(C)c(C(=O)Nc2ccccc2)c(C)c1C#N	IkB signaling inconclusive, TSHR ag inconclusive, HEK293 cAMP ctrl 25µM
CCOc1ccc2[nH]c(=O)c(CN(Cc3cccs3)Cc3nnnn3C(C)(C)C)cc2c1	IkB signaling inconclusive, TSHR ag inconclusive, HEK293 cAMP ctrl 25.1µM
O=C(Nc1ccc(CN2CCOCC2)cc1)c1cc2ccccc2o1	IkB signaling inconclusive, p53ts 32C kill 10µM, p53ts 39C kill 10µM
OC(CCN1CCOCC1)(c1ccc(Cl)cc1)C1CCCCC1 (stereo not drawn)	TSHR ag inconclusive, HEK293 cAMP ctrl 16µM (no result: Peg3 imprint)
O=C(COc1ccc(Cl)cc1)Nc1ccccc1C(=O)OCc1cc(=O)n2ccsc2n1	IkB signaling inconclusive (no result: TSHR ag, HEK293 cAMP ctrl)
CC(=O)c1ccc(NC(=O)CSc2nnc(NC(=O)NC3CCCCC3)s2)cc1	IkB signaling inconclusive, p53ts 32C kill 7.08µM, p53ts 39C kill 7.94µM (no result: TSHR ag, HEK293 cAMP ctrl)
COc1ccc(/C=C/C(=O)Nc2sc(C)c(C)c2C(=O)O)cc1	p53ts 32C kill 2.5µM (no result: TSHR ag, HEK293 cAMP ctrl)
COc1ccc(-n2ncc3c(N4CCCCC4)ncnc32)cc1	p53ts 32C kill 2.51µM, p53ts 39C kill 3.16µM (no result: IkB signaling, TSHR ag, Peg3 imprint, HEK293 cAMP ctrl)
CCC(=O)N1CCc2cc(S(=O)(=O)NC(CC(C)C)C(=O)NCc3ccc(F)cc3)ccc21 (stereo not drawn)	none (no result: TSHR ag, HEK293 cAMP ctrl)
CC1(C)CC[C@]2(C(=O)O)CC[C@]3(C)C(=CCC4[C@@]5(C)CC[C@H](O)C(C)(C)C5[C@H](O)C[C@]43C)C2C1 (stereo partly drawn)	none (no result: IkB signaling, TSHR ag, HEK293 cAMP ctrl)
CC1(C)CC(N2CCN(c3ccccc3)CC2)=CC(=[N+]2CCCC2)C1	IkB signaling inconclusive, TSHR ag inconclusive, HEK293 cAMP ctrl 7.94µM
CCOC(=O)c1cc(-c2ccccc2)n(CC(=O)Nc2cc(Cl)c(OC)cc2OC)c1C	p53ts 39C kill 20µM (no result: TSHR ag, HEK293 cAMP ctrl)
c1ccc(-c2nc(N3CCCCCC3)nc(-n3ccnc3)n2)cc1	TSHR ag 3.98µM
O=C(Nc1ccc(CN2CCOCC2)cc1)c1ccccc1F	p53ts 32C kill inconclusive (no result: IkB signaling, TSHR ag, Peg3 imprint, HEK293 cAMP ctrl)
COc1ccc(-c2cc(N)n(S(=O)(=O)c3c(F)c(F)c(F)c(F)c3F)n2)cc1OC	IkB signaling inconclusive, p53ts 32C kill inconclusive, TSHR ag 0.79µM, p53ts 39C kill inconclusive
Cc1ccccc1-n1nnnc1SCc1csc(-c2ccccc2)n1	IkB signaling inconclusive, TSHR ag inconclusive, HEK293 cAMP ctrl 3.16µM
COc1ccccc1NC(=O)c1nnn(-c2ccc(F)cc2)c1C	none (no result: TSHR ag, HEK293 cAMP ctrl)
CC1=CC(C)(C)Nc2ccc(OC(=O)CN3C(=O)CCC3=O)cc21	p53ts 32C kill inconclusive, p53ts 39C kill 15.8µM (no result: IkB signaling, Peg3 imprint)
COc1cccc(C(=O)Nc2nc3c(s2)CCCC3)c1	IkB signaling inconclusive, p53ts 32C kill 10µM, p53ts 39C kill 13µM (no result: TSHR ag, HEK293 cAMP ctrl)
COc1cc(CO)cc(-c2cc(CO)cc(OC)c2OC)c1OC	none
CO/N=C(/C)CCC(=O)OC[C@@H]1O[C@H](C#Cc2ccccc2)C=C[C@@H]1Oc1ccc(C)cc1	none (no result: IkB signaling, Peg3 imprint)
Brc1ccc(CN2CCc3nc(Nc4ccccc4)ncc3C2)s1	p53ts 39C kill inconclusive (no result: TSHR ag, HEK293 cAMP ctrl)
COc1ccc2cc(-c3nc4ccc(C(=O)O)cc4[nH]3)c(=O)oc2c1	IkB signaling inconclusive, p53ts 32C kill 1.6µM, p53ts 39C kill 2.5µM (no result: TSHR ag, HEK293 cAMP ctrl)
CC1CN(C(=O)CCC(=O)NCc2cccs2)c2ccccc2O1 (stereo not drawn)	IkB signaling inconclusive (no result: TSHR ag, HEK293 cAMP ctrl)
c1ccc(CCNc2c3c(nc4ncnn24)CCC3)cc1	TSHR ag inconclusive, HEK293 cAMP ctrl 6.31µM
Nn1c(SCc2csc(-c3ccccc3)n2)nnc1-c1cccs1	TSHR ag inconclusive, Peg3 imprint inconclusive, HEK293 cAMP ctrl 25.1µM
Cc1cc(C(=O)CSc2nnc(-c3cccc(F)c3)n2N)c(C)n1Cc1ccc2c(c1)OCO2	TSHR ag inconclusive, HEK293 cAMP ctrl 10µM
CC1(C)CC(=O)c2cnc(N3CCN(c4ccccc4)CC3)nc2C1	none
O=C(Nc1ccc(CN2CCOCC2)cc1)c1cc2ccccn2n1	p53ts 32C kill 5.01µM, p53ts 39C kill 6.31µM
CCOC(=O)C1CCN(c2ncnc3c2c(-c2ccccc2)cn3-c2ccc(Cl)cc2)CC1	IkB signaling inconclusive, p53ts 39C kill inconclusive (no result: TSHR ag, HEK293 cAMP ctrl)
C[C@H](CO)NC(=O)[C@@H]1C[C@H]1[C@@H](NP(=O)(c1ccccc1)c1ccccc1)c1ccccc1	TSHR ag inconclusive, HEK293 cAMP ctrl 15.8µM (no result: IkB signaling)
